Inconclusive results are not listed. A call without a number means that no potency is given here. Unmarked numbers belong to inactive results. Activity calls are given as the source filed them. Calls follow the shape of the dose curve; as a rule, active = well fitted cell-killing curve with a large enough effect; inconclusive = small, poorly fitted or top-dose-only effect, or effect the other way; inactive = no such curve, though single readings can be large or run the other way.
Potency is read from the fitted curve at half-maximal effect.

This assay in a line: Viability qHTS for spleen associated tyrosine kinase inhibitor (SYKi) naive MV4-11 cells (AID 1963823). Also: nearly all actives have a fitted effect of over 40% in size. The conditions noted are these: MV4-11 AML viability, CellTiter-Glo luminescence, 72 h; series mostly up to 45 µM. The gist of the method: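 CellTiter-Glo luminescence, 10 min room-temperature incubation, gave viability. Cells: naive MV4-11 (500/well), treated 72 hr at 37 C, 5% CO2.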
On the technique in general: Quantitative high-throughput screening tests each substance at several concentrations.
For the molecule `CC1=CCC[C@@H]2[C@@](C)(CCc3ccoc3)[C@H](C(=O)O)CC[C@@]12C`, the Potency is 2.86 µM (active).

Take `O=C(O)c1ccncc1Nc1nn(CCN2CCC(F)(F)CC2)c2ccc(F)cc12`: the Potency entry is “inactive”. `C=C(C)[C@@H]1CCC2=CC(=O)C[C@@H](C)[C@]2(C)C1`: the Potency entry was “inactive”.

Regarding `COc1ccc(CNCc2cccc3ccccc23)cc1`, the Potency result was “inactive”. As for `C[C@]1(OC(=O)/C=C/c2ccccc2)C[C@@H](O)[C@]2(O)C=CO[C@@H](O[C@@H]3O[C@H](CO)[C@@H](O)[C@H](O)[C@H]3O)[C@@H]21`, the Potency entry is “inactive”. Take `CC(O)C1CCC2C3CCC4CC(OC5OC(C(=O)O)C(O)C(O)C5O)CCC4(C)C3CCC12C` (centres undefined): the Potency entry is “inactive”. As to `CN(C)CCn1cc(S(=O)(=O)c2cccc(F)c2)c2cccnc21`, the Potency entry was “inactive”. Consider `Cc1cc(O)c(C(C)C)cc1Cl`, for which the Potency entry is “inactive”.

As to `CC(C)CC1(C(=O)OCc2ccc(O[C@@H]3O[C@H](CO)[C@@H](O)[C@H](O)[C@H]3O)cc2)CC(=O)OC(C(=O)O)CC(=O)OCC2OC(O1)C(OC(=O)/C=C/c1ccc(O)cc1)C(O)C2O` (some centres undefined), the viability (% of control) is 90.4% [at 9.25 µM]. On to `COc1cc(Nc2ccc([N+](=O)[O-])cc2C(=O)O)cc2ccccc12`, for which the Potency entry was “inactive”. For the molecule `C=C1C(=O)OC2CC(C)=C(C(C)CCCO)C(O)C12` (centres undefined), the Potency entry was “inactive”.

Turning to `C=C1C[C@]23C[C@H]1[C@@H](O)C[C@H]2[C@@]12C=C[C@H](O)[C@@](C)(C(=O)O1)[C@H]2[C@@H]3C(=O)O`, the Potency entry was “inactive”. With `C[C@@]1(F)[C@H](O)[C@@H](CO)O[C@H]1n1ccc(N)nc1=O`, the Potency entry is “inactive”. As to `O=S(=O)(c1ccccc1)c1cnc2c(N3CCNCC3)cccc2c1`, the Potency result is “inactive”.

These data come from PubChem BioAssay (NCATS).
